Source: PubChem BioAssay AID1159580 (chemical genetic matrix, 2015)
Values joined by “and” are separate entries in the source; they are usually repeats but may differ in a detail not shown here. Equal values may be shown once. In all, about 5,500 compounds went through this assay and about 2,000 (36%) were called active. Inconclusive results (about 18%) are left out. Cut-off read from the data, not from the text of the source: active = normalized growth mostly below about 0.91 (no sharp cut-off); inconclusive = no clear call, values can overlap the other calls; inactive = mostly above about 0.92. Some of the results follow.

Assay: chemical genetic growth profiling, strain panel (AID 1159580);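 note: tested at 20 µM; growth read once vehicle control cultures reached saturation at 30 °C; 1 = growth at the plate median or of vehicle wells; lower values mean less growth of the strain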
Conditions: S. cerevisiae deletion strains, growth OD

Measured: normalized growth

Nc1ccc(S(=O)(=O)Nc2ccccn2)cc1
inactive: locus YAL013W, strain DEP1, stronger effect = lower value 1.02 | locus YAL021C, strain ccr4, stronger effect = lower value 1 | locus YAL026C, strain drs2, stronger effect = lower value 1.01 | locus YAL030W, strain snc1, stronger effect = lower value 1.01 | locus YBL061C, strain skt5, stronger effect = lower value 1.01 | locus YBR009C, strain hhf1, stronger effect = lower value 0.983 | locus YBR021W, strain FUR4, stronger effect = lower value 1.04 | locus YBR023C, strain chs3, stronger effect = lower value 1.01 | locus YBR171W, strain sec66, stronger effect = lower value 1.01 | locus YBR229C, strain ROT2, stronger effect = lower value 1.01 | locus YBR231C, strain swc5, stronger effect = lower value 1.03 | locus YBR279W, strain paf1, stronger effect = lower value 1.01 | locus YCL011C, strain gbp2, stronger effect = lower value 0.99 | locus YCL016C, strain dcc1, stronger effect = lower value 1 | locus YCL029C, strain bik1, stronger effect = lower value 1 | locus YCL069W, strain vba3, stronger effect = lower value 1 | locus YCR088W, strain abp1, stronger effect = lower value 1 | locus YDL005C, strain med2, stronger effect = lower value 1.02 | locus YDL035C, strain GPR1, stronger effect = lower value 1.01 | locus YDL040C, strain nat1, stronger effect = lower value 1.01 | locus YDL074C, strain BRE1, stronger effect = lower value 1.02 | locus YDL101C, strain DUN1, stronger effect = lower value 1 | locus YDL134C, strain PPH21, stronger effect = lower value 1.01 | locus YDL185W, strain tfp1, stronger effect = lower value 0.982 | locus YDL192W, strain arf1, stronger effect = lower value 0.996 | locus YDR001C, strain nth1, stronger effect = lower value 1.01 | locus YDR069C, strain doa4, stronger effect = lower value 1.02 | locus YDR101C, strain arx1, stronger effect = lower value 0.987 | locus YDR137W, strain rgp1, stronger effect = lower value 1.01 | locus YDR159W, strain sac3, stronger effect = lower value 0.986 | locus YDR162C, strain NBP2, stronger effect = lower value 1 | locus YDR195W, strain ref2 1.04 | locus YDR297W, strain sur2, stronger effect = lower value 1.01 | locus YDR318W, strain mcm21, stronger effect = lower value 0.988 | locus YDR334W, strain swr1, stronger effect = lower value 1.01 | locus YDR335W, strain msn5, stronger effect = lower value 1.01 | locus YDR388W, stronger effect = lower value 0.988 | locus YDR392W, strain spt3, stronger effect = lower value 0.951 | locus YDR502C, strain sam2, stronger effect = lower value 0.996 | locus YEL003W, strain gim4, stronger effect = lower value 1.02 | locus YEL037C, strain rad23, stronger effect = lower value 1.01 | locus YEL061C, strain CIN8 (second series), stronger effect = lower value 1.01 | locus YEL061C, strain CIN8, stronger effect = lower value 1.01 | locus YER015W, strain faa2, stronger effect = lower value 1.02 | locus YER016W, strain bim1, stronger effect = lower value 0.996 | locus YER110C, stronger effect = lower value 0.993 | locus YER111C, strain swi4, stronger effect = lower value 1.01 | locus YER155C, strain BEM2 (second series), stronger effect = lower value 1.01 | locus YER155C, strain BEM2, stronger effect = lower value 1.01 | locus YER167W, strain BCK2, stronger effect = lower value 1 | locus YFR010W, strain ubp6, stronger effect = lower value 1.02 | locus YGL078C, strain dbp3, stronger effect = lower value 1 | locus YGL086W, strain mad1, stronger effect = lower value 1 | locus YGL167C, strain pmr1, stronger effect = lower value 1.02 | locus YGL173C, strain kem1, stronger effect = lower value 1.02 | locus YGL227W, strain vid30, stronger effect = lower value 1.02 | locus YGL240W, strain doc1, stronger effect = lower value 1.02 | locus YGL248W, strain PDE1, stronger effect = lower value 1.02 | locus YGL253W, strain hxk2, stronger effect = lower value 0.999 | locus YGR135W, strain pre9, stronger effect = lower value 1.01 | locus YGR229C, strain SMI1, stronger effect = lower value 1.02 | locus YGR252W, strain gcn5, stronger effect = lower value 1.03 | locus YHR013C, strain ard1, stronger effect = lower value 1.01 | locus YHR027C, strain rpn1, stronger effect = lower value 1.01 | locus YHR030C, strain SLT2, stronger effect = lower value 1.01 and 0.97 | locus YHR079C, strain IRE1 (second series), stronger effect = lower value 0.992 | locus YHR079C, strain IRE1, stronger effect = lower value 0.985 | locus YHR094C, strain hxt1, stronger effect = lower value 0.99 | locus YHR129C, strain ARP1, stronger effect = lower value 1.02 | locus YHR142W, strain chs7, stronger effect = lower value 0.98 | locus YHR200W, strain rpn10, stronger effect = lower value 0.986 | locus YIL066C, strain RNR3, stronger effect = lower value 1.01 | locus YIL073C, strain SPO22, stronger effect = lower value 0.989 | locus YIL125W, strain kgd1, stronger effect = lower value 0.983 | locus YIR030C, strain dcg1, stronger effect = lower value 0.996 | locus YJL092W, strain hpr5, stronger effect = lower value 1.02 | locus YJL095W, strain BCK1 (second series), stronger effect = lower value 1.01 | locus YJL095W, strain BCK1, stronger effect = lower value 1.02 and 0.979 | locus YJL115W, strain asf1, stronger effect = lower value 1.01 | locus YJL129C, strain trk1, stronger effect = lower value 1.02 | locus YJL134W, strain LCB3, stronger effect = lower value 1 | locus YJL154C, strain vps35, stronger effect = lower value 1.02 | locus YJL164C, strain tpk1, stronger effect = lower value 0.972 | locus YJL166W, strain qcr8, stronger effect = lower value 1.02 | locus YJL168C, strain set2, stronger effect = lower value 0.99 | locus YJL187C, strain SWE1 (second series), stronger effect = lower value 1.01 | locus YJR043C, strain POL32, stronger effect = lower value 1 | locus YJR066W, strain TOR1, stronger effect = lower value 0.928
